The list is not random: actives were taken first. Their share in the collection is about 18%.
TDP1 cell CPT: DT40-hTDP1 cell growth loss with CPT | Potency, µM (titrated, usually from 46.2 µM), for the others: at the top dose activity change, negative = growth inhibition, most hits filed as inhibitors | chicken DT40 Tdp1-/-;hTDP1 cells + 20 nM CPT, ATP luminescence, 48 h | 12% of 420,000 active | AID 686979; note: potency is the fitted concentration of half-maximal effect; nearly all actives have a fitted effect of over 55% in size
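Chicken DT40 Tdp1-/- cells stably complemented with human TDP1 were seeded at 400 cells/well in medium containing 20 nM camptothecin, exposed to pin-transferred compounds, and grown at 37 °C for at least 48 hr. Viability was read as ATP luminescence.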
Gal4-VP16 FLuc: inhibits Gal4-VP16 luciferase reporter, ROR gamma counter-screen | 3.5% of 310,000 active | AID 2546 | Drosophila S2 Gal4-VP16 UAS-luciferase, luminescence, 20 h | Potency, µM (highest dose often 53.6 µM), without a hit: at the highest dose activity, negative = inhibition, hits mostly inhibitors;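 note: Gal4-VP16 expression switched on by copper sulfate through the metallothionein promoter; potency is the fitted concentration of half-maximal effect; nearly all actives have a fitted effect of over 50% in size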
IL-1B inflam inh: inhibitors of inflammasome signaling (IL-1 beta secretion); activity change, % at 57.5 µM; 4.7% of 360,000 active; THP-1 LPS/ATP IL-1B secretion, AlphaLISA, 16 h; hits give low values; in the data active = activity change below about -50%; inconclusive = mostly about -30% to -49%
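THP-1 cells pretreated 1 hr with compounds (up to 57.5 uM final), then stimulated with LPS (250 ng/mL final) plus ATP (1.25 mM final); secreted IL-1B measured by AlphaLISA after 16 hr, decreased signal indicating inhibition.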
TDP1 cell noCPT: qHTS for Inhibitors of human tyrosyl-DNA phosphodiesterase 1 (TDP1): qHTS in cells in absence of CPT | DT40 Tdp1-/- hTDP1 cells, no CPT, ATP luminescence, 48 h | Potency, µM (titrated, usually from 46.2 µM), for the others: top-dose activity change, negative = growth inhibition, most hits filed as inhibitors | AID 686978, 2013 | 15% of 420,000 active; note: potency is the fitted concentration of half-maximal effect; nearly all actives have a fitted effect of over 55% in size
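Growth of hTDP1-complemented DT40 Tdp1-knockout cells is measured by ATP luminescence after at least 48 hr compound exposure at 37 °C, with DMSO substituting for the 20 nM CPT used in the parallel screen.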
LDHA block: inhibitors of human lactate dehydrogenase A. P00338. purified LDHA, NADH/diaphorase-resazurin fluorescence; hits give low values. activity change, % (values are at about 110 or 230 µM). 0.15% of 480,000 active. AID 1347041; in the data active = activity change below about -30%; inconclusive = mostly about -25% to -30%;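 note: plate controls were DMSO wells for no effect and wells without enzyme for full effect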
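Human LDH5 at 2 nM final in Tris HCl pH 7.4 with 0.06 mM NADH and 0.2 mM pyruvate, reacted 5 minutes at room temperature. Remaining NADH coupled via diaphorase/resazurin; resorufin fluorescence read at 0 and 20 minutes, normalized to enzyme-free and DMSO wells.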
RORgamma inh: blocks mouse ROR gamma transcriptional activity | P51450 | 5.4% of 310,000 active | Potency, µM (top dose mostly 53.6 µM), without a hit: at the top dose activity change, negative = inhibition, hits mostly inhibitors | AID 2551 | Drosophila S2 Gal4-RORgamma UAS-luciferase reporter, 20 h; note: potency is the fitted concentration of half-maximal effect; nearly all actives have a fitted effect of over 60% in size
Target sequence (P51450 whole entry, looked up, the tested form may be a part): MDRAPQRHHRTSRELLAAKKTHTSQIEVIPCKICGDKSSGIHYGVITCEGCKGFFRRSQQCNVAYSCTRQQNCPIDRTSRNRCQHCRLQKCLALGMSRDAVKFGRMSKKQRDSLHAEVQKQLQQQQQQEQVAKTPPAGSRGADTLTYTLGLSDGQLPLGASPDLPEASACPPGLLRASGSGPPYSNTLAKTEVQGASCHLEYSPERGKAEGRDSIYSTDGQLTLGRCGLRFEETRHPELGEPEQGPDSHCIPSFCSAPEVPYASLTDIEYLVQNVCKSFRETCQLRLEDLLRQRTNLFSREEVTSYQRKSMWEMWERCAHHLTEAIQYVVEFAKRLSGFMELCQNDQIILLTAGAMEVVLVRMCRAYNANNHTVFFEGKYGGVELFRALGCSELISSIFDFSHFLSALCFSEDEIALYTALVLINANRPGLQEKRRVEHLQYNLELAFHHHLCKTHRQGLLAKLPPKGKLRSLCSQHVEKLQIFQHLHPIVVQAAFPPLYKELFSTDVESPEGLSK
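ROR gamma transcriptional activity was tracked as Gal4-UAS luciferase output in stably transfected Drosophila Schneider cells, with compound added 1 hr before 700 uM copper sulfate induction and a 20 hr ambient-temperature incubation.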
Numbers without * were called inactive; ? = inconclusive; . = not tested or not shown; ! = a repeat was not active; [ ] = another dose, or the depositor's remark. Unless noted, calls come from the whole dose curve; as a rule, active = well fitted curve in the direction sought with a large enough effect; inconclusive = small, poorly fitted or top-dose-only effect, or another doubt; inactive = no such curve, though single readings can be large; an effect the other way counts as inactive or inconclusive. Unless noted, % is set by controls: 0 for no effect and ±100 for the full control effect.

SMILES	TDP1 cell CPT	Gal4-VP16 FLuc	IL-1B inflam inh	TDP1 cell noCPT	LDHA block	RORgamma inh
COc1cccc(C(=O)Nc2nnc(C(C)C)s2)c1	-2.4%	?	-9.6	-19.7%	2.6	8.91µM*
Cc1ccc(C(C(=O)NCc2ccco2)N(C(=O)CNC(=O)c2cccs2)c2ccc(C)cc2C)cc1 (stereo unspecified)	29.1µM*	?	22.6	6.51µM*	1.7	-24.8%
Cc1cc(C)n(CC(=O)NNC(=O)c2cccc(C(F)(F)F)c2)n1	-13.9%	-3.5%	2.0	15.1%	-4.1	-17.9%
CCCCNC(=O)c1ccc2nc(CC)c(N(C)Cc3cccs3)n2c1	18.4µM*	.	-74.0*	?	-1.7	.
O=c1c2ccccc2nc2c3ccccc3c(Cl)nn12	.	3.0%	.	.	.	?
O=C1c2nc3cc(-c4ccco4)[nH]n3c(=O)c2CN1Cc1ccccc1	-4.8%	1.1%	-5.1	-7.1%	4.2	-0.4%
O=C(Nc1cccc(-c2nc3ccccc3o2)c1)c1ccc(N2C(=O)C3C4C=CC(C4)C3C2=O)cc1 (stereo unspecified)	7.31µM*	-3.7%	64.6	8.2µM*	-6.3	30.3%
COc1ccc(C=C(C(=O)c2ccccc2)c2ccccc2)cc1	?	.	5.8	?	0.2	.
CCOC(=O)CN(C(=O)COc1nc(-c2ccccc2)cc(C)c1C#N)c1ccccc1C	16.4µM*	1.4%	49.4	10.3µM*	-2.3	7.5%
O=C(C1CCN(S(=O)(=O)c2ccccc2[N+](=O)[O-])CC1)N1CCOCC1	-11.7%	-1.2%	13.0	-10.0%	-3.8	6.8%
COc1cc(/C=C2/C(C)=C(C#N)c3nc(N)c(C#N)c(C)c32)ccc1OCC(=O)O	?	-6.5%	-23.2	-13.8%	12.2	4.0%
CC(C)COc1ccc(C(=O)NCC2(N3CCN(C)CC3)CCCCC2)cc1	?	.	.	18.4µM*	-4.0	.
Cc1cccc(C(=O)N2CCN(c3oc(-c4ccco4)nc3C#N)CC2)c1	.	.	.	.	-2.7	.
COc1ccc(-c2nn(C)c3sc(C(=O)N4CCOCC4)cc23)cc1OC	-17.0%	0.7%	-19.9	?	2.0	-4.0%
CCOC(=O)c1c(C)n(C)c2ccc(O)c(CN(C)C)c12	20.6µM*	-5.3%	-52.9*	18.4µM*	23.8	26.3%
COCCN=c1scc(-c2ccc3c(c2)NC(=O)CO3)n1/N=C(\C)c1ccc(O)cc1	?	?	-60.5*	?	3.3	?
C=CCNc1nc(NCCCN2CCCC2=O)c2sc(-c3ccccc3)cc2n1	18.4µM*	.	.	20.6µM*	1.4	.
COCCN1C(=O)c2ccc(C(=O)Nc3nccs3)cc2C1=O	-4.6%	-4.3%	-2.9	0.8%	-1.8	-32.5%
CC(C1CC1)N(Cc1ccccc1)C(=O)NC(=O)c1ccccc1 (stereo unspecified)	-2.1%	-8.3%	-11.7	-19.9%	-6.3	-1.1%
O=C1OCCN1C(=O)[C@H]1[C@H](c2ccc(Cl)cc2)C(c2ccc(F)cc2)=NN1c1ccc(Br)cc1	?	-14.6%[40.7 µM]	-21.8	?	-3.2	4.4%[40.7 µM]
CCc1ccccc1NC(=O)c1sc(-n2nc(C)c(Cc3ccc4c(c3)OCO4)c2C)nc1C	?	.	.	18.4µM*	5.5	.
CC(C)Sc1nc(NCc2ccco2)c2c3c(sc2n1)COC(C)(C)C3	25.9µM*	?	-17.3	14.6µM*	7.1	32.0%
CCC(CC)C(=O)Nc1c(C)cc(C)cc1C	.	.	.	.	-13.3	.
CC(=O)NCCNC(=O)c1cc(C)nc2ccc(C)cc12	.	.	.	.	-4.3	.
NC(=O)c1ccccc1NC(=O)Nc1cccc(Cl)c1	11.6µM*	5.3%	-0.7	?	-2.9	?
SMILES	TDP1 cell CPT	Gal4-VP16 FLuc	IL-1B inflam inh	TDP1 cell noCPT	LDHA block	RORgamma inh
O=C(Nc1ccccc1-c1nc2ccccc2s1)c1ccc(F)cc1	-0.8%	.	.	-10.6%	-4.8	.
Cn1c(=O)c2c(ncn2Cc2ccc(F)cc2Cl)n(C)c1=O	.	.	.	.	4.4	.
Nc1ccccc1O	?	27.8%	-3.4	16.4µM*	2.4	-0.7%
N#CC1=C(SCC(=O)c2ccccc2)NC2=C(C(=O)CCC2)C1c1ccco1 (stereo unspecified)	2.91µM*	?	-97.2*	2.59µM*	-0.3	?
O=C(Nc1cc(S(=O)(=O)Nc2ccc(Cl)cc2)ccc1N1CCCCC1)c1ccc(F)cc1	20.6µM*	-26.1%	-66.2*	18.4µM*	0.2	?
COC(=O)C1=C(C)C=C(N2CCOCC2)C(C(=O)OC)C1c1ccc(OC)cc1 (stereo unspecified)	.	.	.	.	13.6	.
Cc1nnc(N2CCCC(C(=O)NCc3ccc(OC(C)C)cc3)C2)c2nn(-c3ccccc3)c(C)c12 (stereo unspecified)	?	-19.8%	?	?	-15.4	-4.8%
CC1(C)C2CCC1(C)C(NC(=O)/C=C/c1ccccc1)C2 (stereo unspecified)	?	17.8µM*	-24.2	18.4µM*	-1.6	?
CC(=O)N1[C@H](Cc2ccccc2)C=C[C@]1(C)C(=O)NCc1cc(F)cc(C(F)(F)F)c1	.	8.8%	.	.	.	7.2%
C#CCN(C[C@@H]1[C@@H](OC(=O)NC2CCCC2)[C@@H](OC(=O)NC2CCCC2)Cn2c(=O)ccc(=O)n21)S(=O)(=O)c1ccc(C)cc1	2.59µM*	.	-0.4	2.31µM*	-6.2	.
Cc1cccc(-n2cnc3c(sc4nc(N5CCOCC5)c5c(c43)CCCC5)c2=O)c1	?	-0.1%	?	20.6µM*	-12.7	2.6%
Cc1cccc(-n2nnnc2C2(Nc3ccccc3C)CCCC2)c1	.	.	.	.	2.8	.
COc1ccc2cnn(CC(=O)Nc3ccccc3Cl)c(=O)c2c1OC	.	.	.	.	4.1	.
Cc1cc(F)ccc1NC(=O)CC(C)n1cccn1 (stereo unspecified)	.	.	.	.	-7.7	.
O=C(CCc1nc(-c2ccccc2F)no1)NC1CCCCCC1	?	-0.9%	20.3	29.1µM*	-3.8	7.5%
Cc1ccc(-c2nnn(CC(=O)N(c3ccc(F)cc3)C(C(=O)NC3CCCC3)c3ccco3)n2)o1 (stereo unspecified)	14.6µM*	?	93.0	?	-3.8	19.6%
CCN(CC)CCn1nc(C)nc1-c1ccccc1O	-7.2%	-5.4%	0.0	-8.1%	4.0	-11.7%
Cc1ccccc1-c1nc(CN2CCC(C(=O)N3CCC(C(N)=O)CC3)CC2)c(C)o1	18.3%	-3.7%	-19.4	-0.8%	-4.7	-15.9%
CC(C)CCC(CCN1CCCC1)c1ccc2c(c1)OCO2 (stereo unspecified)	?	2.0%	-70.4*	?	-12.1	22.5%
CCOC(=O)c1ccc(NC(=O)c2ncoc2-c2cccc(C)c2)cc1	.	.	.	.	-12.2	.
N#Cc1ccc(-c2nc3ccc(Cl)cn3c2Cc2cccc(Cl)c2)cc1	?	.	-15.3	20.6µM*	-4.4	.
Cc1ccc(Nc2cc(C)nc(NCc3ccccc3)n2)cc1	2.59µM*	?	-228.5*	2.59µM*	-0.5	?
COc1cccc(NC(=O)CSC2=C(C#N)C(c3ccco3)C3=C(CCCC3=O)N2)c1 (stereo unspecified)	3.5%	-7.0%	?	-12.7%	-4.3	7.9%
